According to ChEMBL document CHEMBL1157539, “Thousands of chemical starting points for antimalarial lead identification” (Nature, 2010):

Tests used:
Format in all cases: functional
Plasmodium falciparum [1] = assay: GSK_TCMDC: Inhibition of Plasmodium falciparum 3D7 in whole red blood cells, using parasite LDH activity as an index of growth. Test compounds present at 2uM
Plasmodium falciparum [2] = assay: GSK_TCMDC: Inhibition of Plasmodium falciparum Dd2 in whole red blood cells, using parasite LDH activity as an index of growth. Test compounds present at 2uM
HepG2 = assay: GSK_TCMDC: Percent inhibition of human HepG2 cell line. Test compounds present at 10uM.

| Structure (SMILES) | Inhibition (Plasmodium falciparum [1]) [%] | Inhibition (Plasmodium falciparum [2]) [%] | Inhibition (HepG2) [%] |
| --- | --- | --- | --- |
| FC(F)(F)c1ccc2[nH]c(-c3cccc(-c4ccc(CNCc5cnn(-c6ccccc6)n5)cc4)c3)nc2c1.O=C(O)C(F)(F)F | 100 | 67 | 14 |
| Cc1nc(C)c(-c2ccc(Oc3ccc(OC(F)(F)F)cc3)cc2)c(O)c1I | 95 | 96 | 3 |
| Cc1cc2nc(-c3ccc(/C=C/C(=O)NC4CCCCC4)cc3)[nH]c2cc1C | 93 | 10 | 9 |
| CCc1ccc(CN2CCC(CNC(=O)c3cc(-c4cccc(Cl)c4)cs3)C2)cc1.O=C(O)C(F)(F)F (stereo not given) | 88 | 19 | 27 |
| O=C(Nc1ccc(-c2ccccc2)cc1)Nc1ccc2c(c1)CCNCC2.O=C(O)C(F)(F)F | 97 | 48 | 41 |
| CCCC(C)Nc1nc(C)cc(N[C@@H](CC(C)C)C(=O)NCc2cccc(F)c2)n1.O=C(O)C(F)(F)F (stereo not given in full) | 96 | 63 | 1 |
| CCC(C)NC(=O)CN1CN(c2ccccc2)C2(CCN(C(=O)c3ccc(C(C)(C)C)cc3)CC2)C1=O (stereo not given) | 100 | 100 | 0 |
| CCc1cccc(-c2cc(N)n(C)c3nc(N)nc(=O)c2-3)c1 | 85 | 28 |  |
| Cc1ccc(C(=O)Nc2ccc(C)c(OC3CCN(Cc4ccco4)C3)c2)cc1.O=C(O)C(F)(F)F (stereo not given) | 90 | 49 | 10 |
| Cc1c(CC(=O)NCCC2CCN(CCCCCNC(=O)/C=C/c3ccc(Cl)c(Cl)c3)CC2)sc2ccc(Cl)cc12 | 92 | 8 | 59 |
| CC(=NNc1nc2ccccc2s1)c1ccccn1.Cl | 88 | 47 |  |
| OCC1CCN(Cc2cccc(C#Cc3cc4ncnc(Nc5ccc(OCc6cccc(F)c6)c(Cl)c5)c4s3)n2)CC1 | 99 | 95 | 41 |
| CCn1ncc2c(N3CCCC3=O)cc(C(=O)N[C@@H](Cc3ccccc3)[C@H](O)CNC(C)(C)c3cccc(C(F)(F)F)c3)cc21 | 98 | 99 | 10 |
| CCc1cn(C)c2c(N3CCCC3=O)cc(C(=O)N[C@@H](Cc3ccccc3)[C@H](O)CNC(C)(C)CCCC(C)C)cc12 | 97 | 98 | 15 |
| CCOc1ccccc1C1CCN(CCCCNC(=O)c2ccc(NC(=O)c3ccc(Cl)cc3)cc2)CC1 | 95 | 27 | 13 |
| N#Cc1ccc(-c2ccc(OCC(O)CN3CCCN(Cc4cccc(O)c4Cl)CC3)cc2)cc1 (stereo not given) | 98 | 66 | 3 |
| O=C(/C=C/c1ccc(Cl)cc1)NCCCCCN1CCCC(C(=O)Nc2ccc(Cl)c(Cl)c2)C1 (stereo not given) | 96 | 3 | 27 |
| CCN(CC1CCN(CC2(O)CCOCC2)CC1)c1cc(C)nc(Nc2ccc(Cl)cc2)n1 | 100 | 99 | 34 |
| CS(=O)(=O)CCNCc1nc(-c2ccc3ncnc(Nc4ccc(OCc5cccc(F)c5)c(Cl)c4)c3c2)cs1.Cl | 98 | 34 | 8 |
| Br.CC1(C)NC(N)=NC(=N)N1OCCCOc1ccccc1Cl | 96 | 94 | 64 |

| Structure (SMILES) | Inhibition (Plasmodium falciparum [1]) [%] | Inhibition (Plasmodium falciparum [2]) [%] | Inhibition (HepG2) [%] |
| --- | --- | --- | --- |
| COc1ccc2nccc([C@@H](O)CN3CCC(NCc4ccc5scnc5c4)CC3)c2c1.O=C(O)C(=O)O | 100 | 93 | 17 |
| NCCNc1ccc([N+](=O)[O-])cc1C(=O)Nc1cccc(C(F)(F)F)c1 | 94 | 33 | 1 |
| Nc1ncc(-c2ccc(F)c(Cl)c2)c(N)n1 | 83 | 0 |  |
| COc1cc(CNCCCNc2nc(=O)c3sccc3[nH]2)c2[nH]cc(Cl)c2c1.CS(=O)(=O)O | 96 | 0 | 29 |
| CCn1ccc2c(N3CCCCS3(=O)=O)cc(C(=O)N[C@@H](Cc3ccccc3)[C@H](O)CNC3CCCCC3)cc21 | 98 | 98 | 1 |
| O=C(C=Cc1ccc(Cl)c(Cl)c1)NCCCCCN1CCCC(CCCNC(=O)/C=C/c2ccccc2)C1 (stereo not given) | 98 | 12 | 92 |
| Cl.Clc1ccc2c(N3CCN(CCN4CCN(c5ccnc6cc(Cl)ccc56)CC4)CC3)ccnc2c1 | 99 | 100 | 10 |
| Cc1cccc2nc(-c3ccc(-c4cccc(CNCCc5ccncc5)c4)s3)[nH]c12.O=C(O)C(F)(F)F | 100 | 89 | 11 |
| COc1ccccc1-c1nc2c(ccc3nc(N)nc(N)c32)[nH]1 | 100 | 93 |  |
| CCOC(=O)c1c(-c2ccccc2)c(C(=O)OCC)n2ccccc12 | 93 | 70 |  |
| O=[N+]([O-])c1ccc(C2=NN(S(=O)(=O)c3c(Cl)cc(Cl)cc3Cl)CCCC2)cc1 | 99 | 98 | 5 |
| CC(C)N(Cc1cnc(N)c(C#N)n1)c1ccc(Cl)c(Cl)c1 | 97 | 63 | 0 |
| CCNc1cc(C(=O)N[C@@H](Cc2ccccc2)[C@H](O)CNC2CCC(F)(F)CC2)c(F)c(N2CCCCS2(=O)=O)c1.O=CO | 100 | 97 | 0 |
| CN(C)CCNc1cc(-c2ccc3ccccc3c2)nc2ccccc12 | 100 | 58 | 24 |
| CCOc1ccccc1CNc1nccc(NCCc2cn(C)c3ccccc23)n1 | 98 | 62 | 27 |
| CCCCc1ccc(-c2ccc3[nH]c(C)c(Br)c(=O)c3c2)cc1 | 97 | 97 | 0 |
| Cc1ccc(CN2CCCN(Cc3cccc(NC(=O)c4ccc(Cl)c(Cl)c4)c3)CC2)cc1.O=C(O)C(F)(F)F | 96 | 18 | 32 |
| CO/C(=C\C=C\c1cc2cc(Cl)c(Cl)cc2[nH]1)C(=O)NCCCN1CCN(c2ccc(OC)cc2)CC1 | 99 | 44 | 40 |
| COc1ccccc1CCNC(=O)c1cnc(N2CCN(c3ccncc3)CC2)c(Cl)c1.O=C(O)C(F)(F)F | 98 | 54 | 30 |
| CC(C)N1CCC(N(Cc2ccc(-c3ccc(C(F)(F)F)cc3)cc2)C(=O)Cn2c(SCc3cccc(F)c3F)nc(=O)c3ccccc32)CC1.O=C(O)C(O)C(O)C(=O)O | 91 | 75 | 74 |
